According to the supplement of paper PMC8728848:
The sample as a whole holds a higher share of the strongest signals than the screen did.

What was measured:
Experiment in all cases: glycan array binding signal (z-score within array); higher = stronger binding
[1] = test system: Neu5Ac(a2-3)Gal(b1-4)GlcNAc; conditions: glycan notation: IUPAC condensed, linker removed
How it was run: (§1)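 The Consortium for Functional Glycomics database supplied 3228 glycan arrays, of which those lacking an available protein sequence were dropped. The binding signal, a within-array Z-score, was averaged across arrays of the same protein sequence and across linkers. Negative scores can be read as non-binding.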

Neu5Ac(a2-3)Gal(b1-4)Glc = conditions: glycan notation: IUPAC condensed, linker removed; mutation: R125K
How it was run: as §1

[2] = test system: Neu5Ac(a2-3)Gal(b1-4)[Fuc(a1-3)]GlcNAc(b1-3)Gal(b1-4)GlcNAc; conditions: glycan notation: IUPAC condensed, linker removed; mutation: R125K
How it was run: as §1

[3] = test system: Neu5Ac(a2-3)Gal(b1-4)[Fuc(a1-3)]GlcNAc(b1-3)Gal; conditions: glycan notation: IUPAC condensed, linker removed
How it was run: as §1

[4] = test system: Neu5Ac(a2-3)Gal(b1-4)[Fuc(a1-3)]GlcNAc6S; conditions: glycan notation: IUPAC condensed, linker removed
How it was run: as §1

[5] = test system: Neu5Ac(a2-3)Gal(b1-4)[Fuc(a1-3)]GlcNAc(b1-3)Gal(b1-4)[Fuc(a1-3)]GlcNAc(b1-3)Gal(b1-4)[Fuc(a1-3)]GlcNAc; conditions: glycan notation: IUPAC condensed, linker removed
How it was run: as §1

[6] = test system: Neu5Ac(a2-3)Gal(b1-4)[Fuc(a1-3)]GlcNAc(b1-3)GalNAc; conditions: glycan notation: IUPAC condensed, linker removed
How it was run: as §1

[7] = test system: Neu5Ac(a2-3)Gal(b1-4)[Fuc(a1-3)]GlcNAc; conditions: glycan notation: IUPAC condensed, linker removed
How it was run: as §1

CHI3L1 (Homo sapiens), P36222, sequence (P36222 whole entry): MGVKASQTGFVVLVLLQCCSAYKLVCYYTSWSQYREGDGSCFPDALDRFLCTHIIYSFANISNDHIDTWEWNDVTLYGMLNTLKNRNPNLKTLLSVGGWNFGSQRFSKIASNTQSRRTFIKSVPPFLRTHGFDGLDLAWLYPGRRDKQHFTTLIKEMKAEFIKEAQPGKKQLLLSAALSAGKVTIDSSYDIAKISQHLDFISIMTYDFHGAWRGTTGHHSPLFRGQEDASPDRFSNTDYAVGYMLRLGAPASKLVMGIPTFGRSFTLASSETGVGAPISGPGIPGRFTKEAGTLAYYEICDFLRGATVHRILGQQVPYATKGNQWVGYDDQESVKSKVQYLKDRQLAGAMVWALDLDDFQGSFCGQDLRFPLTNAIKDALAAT
PILRb (Mus musculus), Q2YSF2, sequence (Q2YSF2 entry or part of it): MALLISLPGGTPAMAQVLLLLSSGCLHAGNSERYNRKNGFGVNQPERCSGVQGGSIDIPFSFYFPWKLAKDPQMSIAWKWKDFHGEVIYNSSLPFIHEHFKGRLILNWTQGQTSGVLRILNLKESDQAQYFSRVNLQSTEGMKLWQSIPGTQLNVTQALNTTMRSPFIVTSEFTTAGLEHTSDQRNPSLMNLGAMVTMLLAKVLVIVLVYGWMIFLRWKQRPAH
6RG (Lolium perenne), sequence (chain, as listed by the source): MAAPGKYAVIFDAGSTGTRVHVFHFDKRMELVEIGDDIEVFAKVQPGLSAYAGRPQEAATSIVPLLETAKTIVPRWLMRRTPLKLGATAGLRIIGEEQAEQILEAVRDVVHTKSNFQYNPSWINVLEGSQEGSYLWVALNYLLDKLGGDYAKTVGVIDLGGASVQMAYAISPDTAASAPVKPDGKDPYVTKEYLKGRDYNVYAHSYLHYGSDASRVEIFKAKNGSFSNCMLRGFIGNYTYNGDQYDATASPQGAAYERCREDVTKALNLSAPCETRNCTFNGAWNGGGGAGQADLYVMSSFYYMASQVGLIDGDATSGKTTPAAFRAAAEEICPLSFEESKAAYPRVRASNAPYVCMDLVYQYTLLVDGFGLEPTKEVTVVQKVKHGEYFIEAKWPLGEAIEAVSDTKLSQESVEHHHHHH
C3b (Homo sapiens), P01024, sequence (P01024 23-667): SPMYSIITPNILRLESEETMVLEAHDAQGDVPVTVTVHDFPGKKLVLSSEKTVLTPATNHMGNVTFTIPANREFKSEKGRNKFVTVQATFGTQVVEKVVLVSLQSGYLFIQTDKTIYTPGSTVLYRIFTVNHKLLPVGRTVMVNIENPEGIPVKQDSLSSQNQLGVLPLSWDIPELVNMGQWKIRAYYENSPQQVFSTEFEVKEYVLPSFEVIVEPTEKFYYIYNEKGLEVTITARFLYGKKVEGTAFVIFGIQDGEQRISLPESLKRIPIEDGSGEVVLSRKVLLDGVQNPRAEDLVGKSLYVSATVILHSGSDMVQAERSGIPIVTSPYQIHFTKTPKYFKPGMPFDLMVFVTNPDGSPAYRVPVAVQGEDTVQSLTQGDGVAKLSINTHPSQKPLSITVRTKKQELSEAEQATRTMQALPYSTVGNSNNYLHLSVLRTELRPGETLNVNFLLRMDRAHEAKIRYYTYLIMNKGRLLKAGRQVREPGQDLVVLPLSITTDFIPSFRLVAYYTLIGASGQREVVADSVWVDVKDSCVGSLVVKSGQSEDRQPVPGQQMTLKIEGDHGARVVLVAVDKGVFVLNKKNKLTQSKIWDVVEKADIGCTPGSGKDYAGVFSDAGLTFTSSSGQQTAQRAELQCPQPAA
Aggrecan (Rattus norvegicus), NP_071526, sequence (chain, as listed by the source): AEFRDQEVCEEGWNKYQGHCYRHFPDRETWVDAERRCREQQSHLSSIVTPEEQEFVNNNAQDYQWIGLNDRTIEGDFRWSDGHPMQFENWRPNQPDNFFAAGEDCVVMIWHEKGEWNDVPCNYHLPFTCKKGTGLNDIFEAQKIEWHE
Neurocan (Homo sapiens), O14594, sequence (O14594 other isoform, or with tags, fused parts or gaps): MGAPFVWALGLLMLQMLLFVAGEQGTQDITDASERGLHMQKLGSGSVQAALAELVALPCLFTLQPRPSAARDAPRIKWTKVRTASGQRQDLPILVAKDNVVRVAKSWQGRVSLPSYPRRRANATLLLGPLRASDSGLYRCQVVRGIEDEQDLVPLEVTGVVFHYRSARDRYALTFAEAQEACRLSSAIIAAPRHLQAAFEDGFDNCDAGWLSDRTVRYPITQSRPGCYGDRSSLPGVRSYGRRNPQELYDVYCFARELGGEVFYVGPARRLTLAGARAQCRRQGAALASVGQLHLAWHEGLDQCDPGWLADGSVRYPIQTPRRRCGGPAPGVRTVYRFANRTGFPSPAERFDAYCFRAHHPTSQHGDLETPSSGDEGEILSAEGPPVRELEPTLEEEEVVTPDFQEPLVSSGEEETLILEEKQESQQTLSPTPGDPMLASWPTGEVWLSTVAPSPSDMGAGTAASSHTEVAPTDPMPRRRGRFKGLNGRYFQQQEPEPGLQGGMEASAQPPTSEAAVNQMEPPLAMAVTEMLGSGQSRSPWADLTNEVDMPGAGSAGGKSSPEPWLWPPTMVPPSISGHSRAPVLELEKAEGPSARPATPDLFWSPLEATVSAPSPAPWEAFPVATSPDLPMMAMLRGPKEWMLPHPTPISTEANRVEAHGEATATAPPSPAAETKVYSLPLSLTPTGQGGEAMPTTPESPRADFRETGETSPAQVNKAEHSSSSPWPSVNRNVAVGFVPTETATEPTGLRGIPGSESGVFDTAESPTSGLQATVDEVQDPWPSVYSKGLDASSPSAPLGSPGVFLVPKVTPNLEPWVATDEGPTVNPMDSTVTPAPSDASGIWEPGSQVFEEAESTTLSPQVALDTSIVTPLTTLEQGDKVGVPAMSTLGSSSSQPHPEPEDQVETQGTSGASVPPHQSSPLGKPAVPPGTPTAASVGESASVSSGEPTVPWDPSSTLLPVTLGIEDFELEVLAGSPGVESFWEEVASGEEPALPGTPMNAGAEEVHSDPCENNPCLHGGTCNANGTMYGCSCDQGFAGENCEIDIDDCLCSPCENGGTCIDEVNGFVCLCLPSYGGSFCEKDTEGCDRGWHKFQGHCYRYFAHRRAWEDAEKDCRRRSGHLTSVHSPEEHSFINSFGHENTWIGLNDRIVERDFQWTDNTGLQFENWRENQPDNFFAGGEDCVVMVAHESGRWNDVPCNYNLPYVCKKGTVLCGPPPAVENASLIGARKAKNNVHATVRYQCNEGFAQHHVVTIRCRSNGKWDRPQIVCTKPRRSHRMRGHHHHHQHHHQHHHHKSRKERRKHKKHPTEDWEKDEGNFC

HARE (Homo sapiens), Q8WWQ8 was tested, and the “glycan array binding signal (z-score)” value [1] was -0.41.

For Siglec-8 (Homo sapiens), Q9NYZ4, the “glycan array binding signal (z-score)” value (Neu5Ac(a2-3)Gal(b1-4)Glc) was 6.29, the “glycan array binding signal (z-score)” value [2] was -0.182 and the “glycan array binding signal (z-score)” value ([3]; mutation: R125K) was 0.14. For the same substance, the “glycan array binding signal (z-score)” value ([4]; mutation: R125K) was -0.382.

Aggrecan (Rattus norvegicus), NP_071526 was tested, and the “glycan array binding signal (z-score)” value [5] was -0.136.

CHI3L1 (Homo sapiens), P36222 was tested, and the “glycan array binding signal (z-score)” value [6] was -0.075 and the “glycan array binding signal (z-score)” value [3] was -0.104.

With Neurocan (Homo sapiens), O14594 the “glycan array binding signal (z-score)” value [6] was 4.45.

For PILRb (Mus musculus), Q2YSF2, the “glycan array binding signal (z-score)” value [4] was -0.229.

6RG (Lolium perenne) was tested, and the “glycan array binding signal (z-score)” value [4] was -0.352.

In the case of C3b (Homo sapiens), P01024, the “glycan array binding signal (z-score)” value [7] is reported as 0.03.
